From PubChem BioAssay (NCATS)
For part of these data: Measured potencies and affinities stand elsewhere. Activity calls are given as the source filed them. The rule behind the calls is not given here.

Conditions: Ebola virus entry assay, green fluorescence channel
Throughout, for efficacy: 0% is about no effect.

Row | SMILES | efficacy
1 | O=C(Nc1ccccc1)OCC(CN1CCCCC1)OC(=O)Nc1ccccc1 (stereo not drawn) | 31.7% (inactive)
2 | C[n+]1cc2c3c(ccc2c2ccc4cc5c(cc4c21)OCO5)OCO3 | -149% (inactive)
3 | CCC(=O)O[C@]1(C(=O)COC)[C@@H](C)C[C@H]2[C@@H]3CCC4=CC(=O)C=C[C@]4(C)C3(F)[C@@H](O)C[C@@]21C (stereo partly drawn) | 67.5% (inactive)
4 | O=C(Cn1ccnc1[N+](=O)[O-])NCCO | -27.8% (inactive)
5 | CCN(CCCc1ccccc1)CCCc1ccccc1 | 48.4% (inactive)
6 | c1ccc(CNCCNCc2ccccc2)cc1 | 55.2% (inactive)
7 | NC1(c2ccc(-c3nc4ccn5c(=O)[nH]nc5c4cc3-c3ccccc3)cc2)CCC1 | 104% (inactive)
8 | Nc1ccc(C(=O)N2CC3CC(CN(Cc4ccccc4)C3)C2)cc1 | 68.8% (inactive)
9 | CC(=O)OCC(=O)[C@@]12N=C(C)O[C@@H]1C[C@H]1[C@@H]3CCC4=CC(=O)C=C[C@]4(C)[C@H]3[C@@H](O)C[C@@]12C | 27% (inactive)
10 | CCCCCOc1ccccc1/C(=C\SC)n1ccnc1 | 106% (inactive)
11 | NCCc1ccc(O)c(O)c1 | 28.6% (inactive)
12 | O=c1[nH]c2ccccc2n1CCCN1CCN(C(c2ccccc2)c2ccccc2)CC1 | -120% (inactive)
13 | CC(=O)OCC(=O)[C@@]1(O)CC[C@H]2[C@@H]3CCC4=CC(=O)C=C[C@]4(C)[C@H]3[C@@H](O)C[C@@]21C | -46.1% (inactive)
14 | CC(C)(C)c1ccc(C(O)CCCN2CCC(C(O)(c3ccccc3)c3ccccc3)CC2)cc1 (stereo not drawn) | 59% (inactive)
15 | O=C(Nc1ccc(S(=O)(=O)N2CCOCC2)cc1)c1cc(Cl)ccc1NS(=O)(=O)c1ccc(Cl)s1 | 119% (inactive)
16 | Nc1c2c(nc3ccccc13)CCCC2O (stereo not drawn) | 42.6% (inactive)
17 | c1ccc(-c2ccc(C(c3ccccc3)n3ccnc3)cc2)cc1 (stereo not drawn) | 98.3% (inactive)
18 | CC(C)NCCCC1(C(N)=O)c2ccccc2-c2ccccc21 | 42.8% (inactive)
19 | C[C@@H]1C[C@H]2[C@@H]3CCC4=CC(=O)C=C[C@]4(C)[C@@]3(F)[C@@H](O)C[C@]2(C)[C@@]1(O)C(=O)COC(=O)c1ccncc1 | 33.7% (inactive)
20 | Nc1ccc2c(c1)CN1C(=O)c3ccccc3C1=N2 | 64.3% (inactive)

Row | SMILES | efficacy
21 | COC[C@@H](c1ccc(C(F)(F)F)cc1)N1CCN(C2(C)CCN(C(=O)c3c(C)ncnc3C)CC2)C[C@H]1C | 69.2% (inactive)
22 | CCOC(=O)C1(c2ccccc2)CCN(CCc2ccc(N)cc2)CC1 | 105% (inactive)
23 | O=C(CS)Nc1ccccc1 | 30.5% (inactive)
24 | Nc1nc2ccccc2n1Cc1ccc(F)cc1 | 54.1% (inactive)
25 | CCOC(=O)OC(C)OC(=O)[C@@H]1N2C(=O)[C@@H](NC(=O)[C@H](N)c3ccccc3)[C@H]2SC1(C)C (stereo partly drawn) | 47.6% (inactive)
26 | CCOC(=O)COc1ccc2c(C)c(CCN(CC)CC)c(=O)oc2c1Cl | 158% (inactive)
27 | CN(C(=O)CCCOc1ccc2[nH]c(=O)ccc2c1)C1CCCCC1 | 72.6% (inactive)
28 | CC[N+](CC)(CC)CCOc1ccc(/C=C/c2ccccc2)cc1 | 64.2% (inactive)
29 | CCOCCn1c(N2CCCN(C)CC2)nc2ccccc21 | 58.4% (inactive)
30 | NS(=O)(=O)c1ccc(N2CCCCS2(=O)=O)cc1 | -36.2% (inactive)
31 | CC/C(=C(/CC)c1ccc(O)cc1)c1ccc(O)cc1 | 26.9% (inactive)
32 | C[C@H]1O[C@@H](O[C@H]2CC[C@@]3(C)[C@H](CC[C@@H]4[C@@H]3C[C@@H](O)[C@]3(C)[C@@H](C5=CC(=O)OC5)CC[C@]43O)C2)C[C@H](O)[C@@H]1O[C@H]1C[C@H](O)[C@H](O[C@H]2C[C@H](O)[C@H](O[C@@H]3O[C@H](CO)[C@@H](O)[C@H](O)[C@H]3O)[C@@H](C)O2)[C@@H](C)O1 | -58.9% (inactive)
33 | Clc1ccc(C(OCCN2CCCCC2)c2ccccc2)cc1 (stereo not drawn) | 53.2% (inactive)
34 | CC1=C(CC(=O)O)c2cc(F)ccc2/C1=C\c1ccc(S(C)(=O)=O)cc1 | 40.3% (inactive)
35 | CNC[C@H](O)c1ccc(O)c(O)c1 | 27.1% (inactive)
36 | c1cnc(N2CCN(Cc3ccc4c(c3)OCO4)CC2)nc1 | 47.2% (inactive)
37 | Cc1nc2ccccc2c(=O)n1-c1ccccc1Cl | 30.7% (inactive)
38 | C[C@@H]1CC[C@H]2[C@@H](C)C(=O)O[C@@H]3O[C@@]4(C)CC[C@@H]1[C@]32OO4 | 76.3% (inactive)
39 | C=C1c2cccc(O)c2C(O)=C2C(=O)[C@]3(O)C(O)=C(C(N)=O)C(=O)[C@@H](N(C)C)[C@@H]3[C@@H](O)[C@H]12 | 38.3% (inactive)

Conditions: Ebola virus entry assay, blue channel fluorescence

Row | SMILES | AC50 | outcome
40 | O=C(Nc1ccccc1)OCC(CN1CCCCC1)OC(=O)Nc1ccccc1 (stereo not drawn) | 10 µM (active) | –
41 | C[n+]1cc2c3c(ccc2c2ccc4cc5c(cc4c21)OCO5)OCO3 | 17.8 µM (active) | –
42 | CCC(=O)O[C@]1(C(=O)COC)[C@@H](C)C[C@H]2[C@@H]3CCC4=CC(=O)C=C[C@]4(C)C3(F)[C@@H](O)C[C@@]21C (stereo partly drawn) | – | inactive
43 | O=C(Cn1ccnc1[N+](=O)[O-])NCCO | – | inactive
44 | CCN(CCCc1ccccc1)CCCc1ccccc1 | 5.62 µM (active) | –
45 | c1ccc(CNCCNCc2ccccc2)cc1 | – | inactive
46 | NC1(c2ccc(-c3nc4ccn5c(=O)[nH]nc5c4cc3-c3ccccc3)cc2)CCC1 | 2.82 µM (active) | –
47 | Nc1ccc(C(=O)N2CC3CC(CN(Cc4ccccc4)C3)C2)cc1 | – | inactive
48 | CC(=O)OCC(=O)[C@@]12N=C(C)O[C@@H]1C[C@H]1[C@@H]3CCC4=CC(=O)C=C[C@]4(C)[C@H]3[C@@H](O)C[C@@]12C | – | inactive
49 | CCCCCOc1ccccc1/C(=C\SC)n1ccnc1 | – | inactive
50 | NCCc1ccc(O)c(O)c1 | – | inactive
51 | O=c1[nH]c2ccccc2n1CCCN1CCN(C(c2ccccc2)c2ccccc2)CC1 | 12.6 µM (active) | –
52 | CC(=O)OCC(=O)[C@@]1(O)CC[C@H]2[C@@H]3CCC4=CC(=O)C=C[C@]4(C)[C@H]3[C@@H](O)C[C@@]21C | – | inactive
53 | CC(C)(C)c1ccc(C(O)CCCN2CCC(C(O)(c3ccccc3)c3ccccc3)CC2)cc1 (stereo not drawn) | 1.41 µM (active) | –
54 | O=C(Nc1ccc(S(=O)(=O)N2CCOCC2)cc1)c1cc(Cl)ccc1NS(=O)(=O)c1ccc(Cl)s1 | – | inactive
55 | Nc1c2c(nc3ccccc13)CCCC2O (stereo not drawn) | – | inactive
56 | c1ccc(-c2ccc(C(c3ccccc3)n3ccnc3)cc2)cc1 (stereo not drawn) | 12.6 µM (active) | –
57 | CC(C)NCCCC1(C(N)=O)c2ccccc2-c2ccccc21 | – | inactive
58 | C[C@@H]1C[C@H]2[C@@H]3CCC4=CC(=O)C=C[C@]4(C)[C@@]3(F)[C@@H](O)C[C@]2(C)[C@@]1(O)C(=O)COC(=O)c1ccncc1 | – | inactive
59 | Nc1ccc2c(c1)CN1C(=O)c3ccccc3C1=N2 | – | inactive

Row | SMILES | AC50 | outcome
60 | COC[C@@H](c1ccc(C(F)(F)F)cc1)N1CCN(C2(C)CCN(C(=O)c3c(C)ncnc3C)CC2)C[C@H]1C | – | inactive
61 | CCOC(=O)C1(c2ccccc2)CCN(CCc2ccc(N)cc2)CC1 | 28.2 µM (active) | –
62 | O=C(CS)Nc1ccccc1 | – | inactive
63 | Nc1nc2ccccc2n1Cc1ccc(F)cc1 | – | inactive
64 | CCOC(=O)OC(C)OC(=O)[C@@H]1N2C(=O)[C@@H](NC(=O)[C@H](N)c3ccccc3)[C@H]2SC1(C)C (stereo partly drawn) | – | inactive
65 | CCOC(=O)COc1ccc2c(C)c(CCN(CC)CC)c(=O)oc2c1Cl | 28.2 µM (active) | –
66 | CN(C(=O)CCCOc1ccc2[nH]c(=O)ccc2c1)C1CCCCC1 | – | inactive
67 | CC[N+](CC)(CC)CCOc1ccc(/C=C/c2ccccc2)cc1 | – | inactive
68 | CCOCCn1c(N2CCCN(C)CC2)nc2ccccc21 | – | inactive
69 | NS(=O)(=O)c1ccc(N2CCCCS2(=O)=O)cc1 | – | inactive
70 | CC/C(=C(/CC)c1ccc(O)cc1)c1ccc(O)cc1 | – | inactive
71 | C[C@H]1O[C@@H](O[C@H]2CC[C@@]3(C)[C@H](CC[C@@H]4[C@@H]3C[C@@H](O)[C@]3(C)[C@@H](C5=CC(=O)OC5)CC[C@]43O)C2)C[C@H](O)[C@@H]1O[C@H]1C[C@H](O)[C@H](O[C@H]2C[C@H](O)[C@H](O[C@@H]3O[C@H](CO)[C@@H](O)[C@H](O)[C@H]3O)[C@@H](C)O2)[C@@H](C)O1 | 1.58 µM (active) | –
72 | Clc1ccc(C(OCCN2CCCCC2)c2ccccc2)cc1 (stereo not drawn) | 14.1 µM (active) | –
73 | CC1=C(CC(=O)O)c2cc(F)ccc2/C1=C\c1ccc(S(C)(=O)=O)cc1 | – | inactive
74 | CNC[C@H](O)c1ccc(O)c(O)c1 | – | inactive
75 | c1cnc(N2CCN(Cc3ccc4c(c3)OCO4)CC2)nc1 | – | inactive
76 | Cc1nc2ccccc2c(=O)n1-c1ccccc1Cl | – | inactive
77 | C[C@@H]1CC[C@H]2[C@@H](C)C(=O)O[C@@H]3O[C@@]4(C)CC[C@@H]1[C@]32OO4 | – | inactive
78 | C=C1c2cccc(O)c2C(O)=C2C(=O)[C@]3(O)C(O)=C(C(N)=O)C(=O)[C@@H](N(C)C)[C@@H]3[C@@H](O)[C@H]12 | 7.08 µM (active) | –
